Here are results for 13 compounds from PubChem BioAssay (NCI).

Compounds without any hit were thinned out: in the full panel of roughly 83,000, 20% have a hit.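 Growth was measured after 48 h exposure to one concentration of compound in 96-well plates. Values under 10 count as active.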 Values without a mark were called inactive. The source made the active and inactive calls.

This assay concerns HOP-92 NSCLC. The experiment in a line: NCI-60 one-dose screen, 48 h (100 = growth as untreated, 0 = no growth, -100 = all killed). The following applies: 10 µM unless noted.
As for `COc1cc2c(c(OC)c1OC)C(=O)CC(c1cccc(NC(=O)[C@@H](N)CC(C)C)c1)O2` (stereo partly drawn), the growth was 80.2%.
Then `CN1CCN(/C(=N\c2sc(-c3ccccc3)nc2-c2ccccc2)c2ccccc2)CC1`, with 80.2%; and `Cc1ccc(-c2nnc3ccc(N/N=C/c4ccccc4)nn23)cc1`, with 70.5%.
For the compound `COc1ccc(C(=O)/C=C/c2ccccc2Br)cc1S(N)(=O)=O`, the growth is 76.8%.
As for `CC1=C(C(=O)OCc2ccccc2)C(c2c(O)cc(O)cc2O)n2c(nc3ccccc32)N1` (stereo not drawn), the growth was 83.1%.
Then `CCCCc1c(Nn2cnnn2)no[n+]1[O-]`, with 46.4%.
For the compound `CC(C)CSc1nc(NCCc2c[nH]c3ccccc23)c(C#N)c(-c2ccc(Cl)cc2)n1`, the growth is 36.3%.
Take `CN1CCc2c(sc3ncnc(N/N=C/c4ccc(Cl)cc4Cl)c23)C1`: the growth is -47.2% (active).
With `N#Cc1c(-c2ccc(Br)cc2)nc2n[nH]c(-c3ccc(Br)cc3)c2c1-c1ccc(F)cc1`, the growth is 112%.
Turning to `CC(=O)OC[C@@]1(C)C2CC[C@]3(C)C(CC=C4C5CC(C)(C)CC[C@]5(C(=O)Nc5ccc(F)cc5)CC[C@]43C)[C@@]2(C)C[C@@H](OC(C)=O)[C@@H]1OC(C)=O` (stereo partly drawn), the growth was 54.2%.
Take `NS(=O)(=O)c1ccc(N=Nc2c(O)n(CC(=O)Nc3ccccc3Cl)c3ccccc23)cc1`: the growth is 33.7%.
For `CCCCNC(=S)Nc1ccc(OCc2nc3ccccc3[nH]2)cc1`, the growth is 96.2%.
On to `Cc1cc2nc3c4ccccc4n(CCCN(C)C)c3nc2cc1C`, for which the growth was -18.2% (active).
